Drawing on paper PMC3218832, this text covers binding signal for 15 sequences.

Some targets named below: RELARELA (p65 homodimer) (Homo sapiens, UniProt Q04206 1-307); p50p50 homodimer (Homo sapiens, UniProt P19838 7-356); RELB subunit;p50 subunit (Homo sapiens;Homo sapiens, UniProt Q01201;P19838 120-401;7-356).
Common to all, as to experiment: protein binding microarray; high values mean tight binding
Conditions in all cases: dsDNA, one strand shown

The target of another test is T1, p52p52 homodimer (Homo sapiens, UniProt Q00653 4-332).
T1 sequence: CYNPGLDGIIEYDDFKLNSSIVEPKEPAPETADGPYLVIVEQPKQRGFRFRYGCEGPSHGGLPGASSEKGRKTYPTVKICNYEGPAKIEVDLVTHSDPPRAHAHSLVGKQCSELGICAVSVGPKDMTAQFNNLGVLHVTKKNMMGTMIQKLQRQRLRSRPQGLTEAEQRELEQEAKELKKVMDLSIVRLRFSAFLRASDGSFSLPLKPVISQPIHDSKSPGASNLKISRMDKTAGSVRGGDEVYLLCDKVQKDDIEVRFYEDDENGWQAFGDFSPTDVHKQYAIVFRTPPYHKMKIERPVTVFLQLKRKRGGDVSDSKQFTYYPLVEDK

The target in test [1] is RELA (p65) subunit of heterodimer;p50 subunit (Homo sapiens;Homo sapiens, UniProt Q04206;P19838 1-307;7-356).
Test [2] concerns the target RELA (p65) subunit of heterodimer;p52 subunit (Homo sapiens;Homo sapiens, UniProt Q04206;Q00653 1-307;4-332).
For the next test, the target named is T2, RELB subunit;p52 subunit (Homo sapiens;Homo sapiens, UniProt Q01201;Q00653 120-401;4-332).
T2 sequence 1: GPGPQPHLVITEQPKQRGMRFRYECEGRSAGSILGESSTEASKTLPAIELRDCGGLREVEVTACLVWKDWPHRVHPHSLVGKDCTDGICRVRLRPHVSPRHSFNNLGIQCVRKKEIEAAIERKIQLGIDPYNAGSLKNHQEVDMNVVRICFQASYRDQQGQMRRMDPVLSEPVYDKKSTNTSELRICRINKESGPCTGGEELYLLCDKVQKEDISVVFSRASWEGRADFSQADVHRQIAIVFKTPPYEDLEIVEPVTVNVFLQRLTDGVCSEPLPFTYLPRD
T2 sequence 2: T1 sequence

Test [3] deals with C-Rel subunit;p50 subunit (Homo sapiens;Homo sapiens, UniProt Q04864;P19838 1-285;7-356).
Test [4] deals with T3, C-Rel subunit;p52 subunit (Homo sapiens;Homo sapiens, UniProt Q04864;Q00653 1-285;4-332).
T3 sequence 1: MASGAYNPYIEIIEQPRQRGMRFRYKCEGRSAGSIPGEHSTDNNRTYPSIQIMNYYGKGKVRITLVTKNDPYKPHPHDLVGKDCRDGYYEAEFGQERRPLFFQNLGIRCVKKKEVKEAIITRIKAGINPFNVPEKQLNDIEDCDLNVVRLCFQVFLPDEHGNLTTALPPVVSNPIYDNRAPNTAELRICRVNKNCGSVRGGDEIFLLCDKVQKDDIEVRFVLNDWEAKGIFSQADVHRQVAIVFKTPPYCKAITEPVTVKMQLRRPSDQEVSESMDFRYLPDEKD
T3 sequence 2: T1 sequence

RELARELA (p65 homodimer), sequence (Q04206 1-307): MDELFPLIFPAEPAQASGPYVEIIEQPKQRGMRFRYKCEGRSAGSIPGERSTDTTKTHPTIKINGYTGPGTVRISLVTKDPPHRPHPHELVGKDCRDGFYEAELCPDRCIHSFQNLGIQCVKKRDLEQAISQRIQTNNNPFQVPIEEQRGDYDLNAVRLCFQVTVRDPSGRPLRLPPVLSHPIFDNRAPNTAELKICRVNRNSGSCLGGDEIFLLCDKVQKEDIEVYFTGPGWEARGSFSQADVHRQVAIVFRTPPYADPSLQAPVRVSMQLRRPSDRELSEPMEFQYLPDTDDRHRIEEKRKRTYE
RELA (p65) subunit of heterodimer;p50 subunit, sequence (Q04206 1-307, chain 1 of 2): as the sequence (Q04206 1-307) above
RELA (p65) subunit of heterodimer;p50 subunit, sequence (P19838 7-356, chain 2 of 2): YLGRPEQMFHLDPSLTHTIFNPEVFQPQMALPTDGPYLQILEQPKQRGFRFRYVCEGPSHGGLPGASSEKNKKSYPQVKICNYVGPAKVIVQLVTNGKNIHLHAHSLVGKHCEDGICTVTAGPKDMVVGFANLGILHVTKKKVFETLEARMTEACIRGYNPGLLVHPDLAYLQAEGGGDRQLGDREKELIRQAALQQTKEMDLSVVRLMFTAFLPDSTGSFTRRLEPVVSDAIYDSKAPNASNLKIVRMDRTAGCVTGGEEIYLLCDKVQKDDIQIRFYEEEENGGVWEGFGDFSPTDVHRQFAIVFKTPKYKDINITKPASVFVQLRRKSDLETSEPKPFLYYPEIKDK
p50p50 homodimer, sequence (P19838 7-356): as the sequence (P19838 7-356, chain 2 of 2) above

Turning to AAGATCTCCCT, the binding signal in the test with RELARELA (p65 homodimer) worked out at 0.0704 z-score; with p50p50 homodimer, 1.15 z-score; with p52p52 homodimer it was 0.499 z-score; in [1], 0.913 z-score; in [2] it was 0.528 z-score; with RELB subunit;p50 subunit, 1.16 z-score. For the same sequence, the figures for the binding signal (in the test with RELB subunit;p52 subunit; in test [3]; in test [4]) were 1.02 z-score, 0.475 z-score and 0.202 z-score, respectively.

On to CAGGATCCCCT, for which the binding signal in the test with RELARELA (p65 homodimer) is -0.318 z-score; with p50p50 homodimer, 1.34 z-score; with p52p52 homodimer, 1.3 z-score; in [1], 1.91 z-score; in test [2], 1.43 z-score; with RELB subunit;p50 subunit it was 1.79 z-score. Besides, the binding signal with RELB subunit;p52 subunit turned out to be 1.65 z-score; in test [3], 1.34 z-score; in test [4] it was 0.975 z-score.

In the case of GGAGTGACCCC, the binding signal with RELARELA (p65 homodimer) was -0.389 z-score; in the test with p50p50 homodimer it was -0.505 z-score; with p52p52 homodimer it was -0.461 z-score; in test [1], -0.353 z-score; in [2], -0.178 z-score; with RELB subunit;p50 subunit it was -0.399 z-score. Also, the results for the binding signal (with RELB subunit;p52 subunit; in [3]; in test [4]) were -0.304 z-score, -0.367 z-score and -0.254 z-score, respectively.

Consider GGGGACACCCC, for which the binding signal with RELARELA (p65 homodimer) is 0.873 z-score; with p50p50 homodimer, 0.656 z-score; with p52p52 homodimer, 2.83 z-score; in [1] it was 1.56 z-score; in [2] it was 2.26 z-score; in the test with RELB subunit;p50 subunit, 1.68 z-score. Also, the binding signal in the test with RELB subunit;p52 subunit stood at 2.1 z-score; in [3], 1.26 z-score; in test [4], 2.35 z-score.

Consider GAAATAGTCCC, for which the binding signal with RELARELA (p65 homodimer) came to 0.835 z-score; with p50p50 homodimer, 1.16 z-score; with p52p52 homodimer, 1.31 z-score; in test [1], 1.16 z-score; in [2] it was 0.964 z-score; in the test with RELB subunit;p50 subunit it was 1.38 z-score. In addition, the binding signal with RELB subunit;p52 subunit worked out at 0.953 z-score; in test [3], 0.838 z-score; in test [4], 0.853 z-score.

On to AAAATCGCCCT, for which the binding signal with RELARELA (p65 homodimer) was -0.445 z-score; in the test with p50p50 homodimer, -0.836 z-score; with p52p52 homodimer, -0.395 z-score; in [1], -0.458 z-score; in test [2] it was -0.504 z-score; with RELB subunit;p50 subunit, -0.55 z-score. Also, the binding signal is -0.442 z-score with RELB subunit;p52 subunit, -0.504 z-score in [3] and -0.384 z-score in test [4].

Regarding CAAAAGACCCT, the binding signal with RELARELA (p65 homodimer) was -0.503 z-score; with p50p50 homodimer, 0.305 z-score; with p52p52 homodimer, -0.0206 z-score; in test [1] it was 0 z-score; in [2], 0.196 z-score; in the test with RELB subunit;p50 subunit it was -0.111 z-score. Moreover, the binding signal with RELB subunit;p52 subunit is -0.0281 z-score; in test [3], -0.615 z-score; in test [4], 0.0358 z-score.

Regarding AGGTAGGTCCC, the binding signal was -0.0694 z-score with RELARELA (p65 homodimer); -0.0842 z-score with p50p50 homodimer; 0.305 z-score with p52p52 homodimer; -0.0951 z-score in test [1]; 0.0859 z-score in test [2]; 0.0975 z-score in the test with RELB subunit;p50 subunit. The binding signal with RELB subunit;p52 subunit is 0.178 z-score; in test [3] it was 0.0304 z-score; in test [4], 0.122 z-score.

On to CGGATGGTCCC, for which the binding signal is 0.128 z-score with RELARELA (p65 homodimer); -0.139 z-score with p50p50 homodimer; -0.00887 z-score with p52p52 homodimer; 0.132 z-score in test [1]; 0.027 z-score in [2]; -0.0363 z-score with RELB subunit;p50 subunit. Besides, the figures for the binding signal (in the test with RELB subunit;p52 subunit; in [3]; in [4]) were -0.117 z-score, 0.0204 z-score and 0.154 z-score, respectively.

For the sequence CGAGTCTTCCC, the binding signal with RELARELA (p65 homodimer) was 0.331 z-score; with p50p50 homodimer it was -0.565 z-score; with p52p52 homodimer it was -0.302 z-score; in test [1] it was -0.0997 z-score; in [2], -0.304 z-score; with RELB subunit;p50 subunit it was -0.386 z-score. In addition, the binding signal with RELB subunit;p52 subunit was -0.409 z-score; in test [3], 0.0328 z-score; in test [4] it was -0.153 z-score.

With CGAGATACCCC, the binding signal with RELARELA (p65 homodimer) is -0.193 z-score; with p50p50 homodimer, 0.305 z-score; in the test with p52p52 homodimer, 0.114 z-score; in test [1] it was 0.439 z-score; in test [2], 0.228 z-score; in the test with RELB subunit;p50 subunit, 0.539 z-score. The binding signal worked out at 0.921 z-score in the test with RELB subunit;p52 subunit, 0.515 z-score in test [3] and 0.344 z-score in [4].

In the case of CGGTATGTCCT, the binding signal was 0.15 z-score with RELARELA (p65 homodimer); -0.81 z-score with p50p50 homodimer; -0.37 z-score with p52p52 homodimer; -0.663 z-score in test [1]; -0.702 z-score in [2]; -0.895 z-score with RELB subunit;p50 subunit. In addition, the binding signal with RELB subunit;p52 subunit was -0.675 z-score; in [3], -0.815 z-score; in test [4] it was -0.489 z-score.

For the sequence CAATGACCCCC, the binding signal with RELARELA (p65 homodimer) was -0.602 z-score; with p50p50 homodimer, 0.342 z-score; with p52p52 homodimer, 0.0634 z-score; in test [1], 0.0857 z-score; in [2], 0.113 z-score; with RELB subunit;p50 subunit, 0.27 z-score. Moreover, the binding signal in the test with RELB subunit;p52 subunit was 0.286 z-score; in [3] it was -0.0621 z-score; in test [4], -0.0557 z-score.

As for GGGATGCCCCT, the binding signal with RELARELA (p65 homodimer) was found to be 1.02 z-score; in the test with p50p50 homodimer it was 0.778 z-score; in the test with p52p52 homodimer, 2.65 z-score; in test [1] it was 1.78 z-score; in test [2] it was 2.07 z-score; with RELB subunit;p50 subunit, 1.74 z-score. The binding signal turned out to be 1.82 z-score with RELB subunit;p52 subunit, 1.22 z-score in test [3] and 2.2 z-score in test [4].

As to AAAGGCACCCT, the binding signal in the test with RELARELA (p65 homodimer) was -1.13 z-score; in the test with p50p50 homodimer, -0.88 z-score; with p52p52 homodimer, -0.454 z-score; in [1] it was -0.697 z-score; in test [2], -0.787 z-score; with RELB subunit;p50 subunit, -0.685 z-score. The binding signal with RELB subunit;p52 subunit was -0.711 z-score; in [3], -1.07 z-score; in [4], -0.741 z-score.
